Experimental findings from PubChem BioAssay AID1986 (Sanford-Burnham Center for Chemical Genomics, 2009) are described below.

Among all 290,000 compounds or so, about 890 (0.31%) were called active. No stated cut-off is given here; in the data, active means inhibition mostly above about 52% (no sharp cut-off); inactive means mostly below about 76%. The sample as a whole holds a higher share of actives than the screen did.

The assay is described as follows: cell-free HIV fusion peptide-binding blockers – biochemical, uHTS, fluorescence dequenching, primary screen (AID 1986). The conditions noted are these: 30 min, stronger effect = higher value.
The mark [1] stands for this setting: measured here: repeat confirmation average inhibition, at 18.6 µM.

For `C=CCOC(=O)c1cc(-c2ccc(/C=C3\C(=O)NC(=O)C(C#N)=C3C)o2)ccc1Cl`, the inhibition (at 20 µM) was -2.1% (inactive).
Still for that read-out and setting: the value for `Cc1cc(S(=O)(=O)N2CCCC2)c(C)s1` was -1.2% (inactive); that for `Cc1nonc1OCCNC(=O)C12CC3CC(CC(C3)C1)C2` was 0.6% (inactive).
Same read-out and setting: the value for `CC(Sc1ccccc1)C(=O)NCCc1ccccc1` (centres undefined) was 0.1% (inactive).
The same measure, in the same setting: the value for `COc1ccc2nc(SCC(=O)Nc3nonc3C)[nH]c2c1` was 0.1% (inactive).
As for `COc1ccc(OC)c(N=Cc2c(O)c3ccccc3oc2=O)c1`, the inhibition (at 20 µM) was 37.7% (inactive).
Still for that read-out and setting: under `COc1cc(/C=C(\C#N)C(=O)NCC2CCCO2)ccc1OC(C)C` (centres undefined) stands -1.4% (inactive).
On the same count and under the same terms, under `N=C1S/C(=C\c2ccco2)C(=O)N1c1nccs1` stands 51.1% (active).
On to `O=C(CCN1C(=O)/C(=C/c2ccco2)SC1=S)Nc1ccc(O)cc1C(=O)O`, for which the inhibition by setting is: (at 20 µM) 52.5% (inactive); under setting [1], 30.6%.
The like results for `COc1cc2ccccc2cc1C(=O)NC(=S)Nc1ccc(C(=O)O)cc1` were, in that order, 53.8% (inactive) and 2.1%.
The like results for `NC1=CC(=O)c2cccc3cccc1c23` were, in that order, 64% (active) and 63.9%.
As to `CS(=O)(=O)N(CC(=O)Nc1ccccc1C(=O)N1CCCC1)c1ccccc1Br`, the inhibition (at 20 µM) was -0.2% (inactive).
Still for that read-out and setting: the value for `COc1ccccc1/C=c1\sc2nc(-c3ccco3)nn2c1=O` was 36.3% (inactive); that for `CN1/C(=C\C=C2/SC(=S)N(CC(=O)O)C2=O)C(C)(C)c2ccccc21` was 148% (inactive).
Same read-out and setting: under `CCn1cnc2scc(-c3ccc(OC)cc3)c2c1=O` stands 2% (inactive); under `CC(C)(C)c1ccc(-c2nnc3sc(-c4ccncc4)nn23)cc1`, -2.8% (inactive).
With `Cc1ccc(-c2nc3sc(C#N)c(N)n3c(=O)c2C#N)cc1`, the inhibition (at 20 µM) was 59.9% (active) and the inhibition under setting [1] is 52.2%.
On the same counts, the results for `CCc1oc2ccccc2c1C(=O)c1cc(Br)c(O)c(Br)c1` are 57.5% (active) and 71.4%.
As to `O=C(Nc1ccc2nc(-c3ccco3)c(-c3ccco3)nc2c1)N1CCCCCC1`, the inhibition was 55.6% (inactive) (at 20 µM) and 19.7% under setting [1].
On the same counts, the results for `CCOc1cc(/C=N/N=C2/NC(=O)C(CC(=O)O)S2)ccc1OCc1ccccc1Cl` (centres undefined) are 53% (inactive) and 36.4%.
The like results for `O=C(CCN1C(=O)/C(=C/c2ccc(Cl)cc2)SC1=S)Nc1cccc(C(=O)O)c1` were, in that order, 62.4% (inactive) and 2.3%.
Take `CC1=C(C#N)C(=O)N(C2CCS(=O)(=O)C2)C(=O)/C1=C\c1ccc(C)o1` (centres undefined): under “at 20 µM”, the inhibition was 101% (active).
On the same count and under the same terms, under `Cc1cccc(N=C2NC(=O)S/C2=C\c2ccco2)c1` stands 71.9% (active); under `CCOc1ccc(N2C(=O)C3Sc4[nH]c(=O)sc4C(/C=C/c4ccccc4)C3C2=O)cc1` (centres undefined), 53.6% (active).
With `CCC1(C)Cc2c(sc(NC(=S)NC(=O)c3ccccc3)c2C#N)CO1` (centres undefined), the inhibition (at 20 µM) is -2.1% (inactive).
Same read-out and setting: the value for `NC(=O)C[n+]1cccc2ccccc21` was 1.3% (inactive); that for `C=CCn1c(SC(C)C(=O)NCc2ccc3c(c2)OCO3)nnc1C1CCCCC1` (centres undefined) was -0.3% (inactive).
With `Cc1ccc(S(=O)(=O)N(CC(=O)Nc2ccccc2C(=O)O)c2cccc(Cl)c2C)cc1`, the inhibition (at 20 µM) is 52% (active).
Same read-out and setting: the value for `COc1ccc(/C=N/NC(=O)c2cccc([N+](=O)[O-])c2)cc1OC(=O)c1ccc(C)cc1` was -0.7% (inactive); that for `CCOc1cc(/C=C2/C(=N)N3N=C(CC)SC3=NC2=O)ccc1OC(=O)c1ccco1` was 12.4% (inactive).
Same read-out and setting: under `O=C(C[n+]1cccc2ccccc21)c1ccccc1` stands 11.8% (inactive); under `COC(=O)c1sc2ccccc2c1NC(=O)c1ccc(S(=O)(=O)N2CC(C)CC(C)C2)cc1` (centres undefined), -1.5% (inactive).
On to `O=C1NN(c2ccccc2)C(=O)/C1=C/c1ccc(-c2ccc(Cl)c(C(=O)O)c2)o1`, for which the inhibition (at 20 µM) was 34.7% (inactive).
For `Cc1ccc(CNCc2ccc3c(c2)OCO3)c(C)c1`, where the note is “at 20 µM”, the inhibition was -1.9% (inactive).
Still for that read-out and setting: under `CC1(C)NC(=O)N(CC(O)CN(Cc2ccccc2)Cc2ccccc2)C1=O` (centres undefined) stands 0.1% (inactive); under `Cc1ccc(/C=C2/NC(=O)N(Cc3ccccc3)C2=O)s1`, 36.8% (inactive); under `NC(=O)c1nsc(C(=O)N(c2cccc(F)c2)C(C(=O)NC2CCCC2)c2ccc(O)cc2)c1N` (centres undefined), -1.3% (inactive).
On the same count and under the same terms, under `COc1ccc(/C=C2/SC(c3ccc(C)cc3)=NC2=O)cc1OC` stands 0.3% (inactive).
As for `CC(C)/C=C1\CC/C(=C\c2ccc(N(C)C)cc2)C1=O`, the inhibition (at 20 µM) was 37.1% (inactive).
On the same count and under the same terms, the value for `CC(C)(C)C(=O)N=C1SC2CS(=O)(=O)CC2N1c1ccc2c(c1)OCO2` (centres undefined) was -0.3% (inactive).
Take `O=C(Nc1sc2c(c1C(=O)O)CCCC2)C(=O)N1CCOCC1`: the inhibition (at 20 µM) was 2.6% (inactive).
Turning to `COc1ccc(-n2ncc(C(=O)NC3CC3)c2C2CCN(C(=O)OC(C)(C)C)CC2)cc1`, the inhibition (at 20 µM) is 1.2% (inactive).
Take `CCc1nc(N[C@@H](CC(C)C)C(=O)O)c2oc3ccccc3c2n1`: where the note is “at 20 µM”, the inhibition was 4.3% (inactive).
Turning to `COc1ccc(NC(=O)CSc2ccc3c4c(cccc24)C(=O)c2ccccc2-3)cc1`, the inhibition (at 20 µM) was 77% (active) and the inhibition under setting [1] is 96.6%.
On to `COc1ccccc1N1C(=N)S/C(=C\c2ccc(-c3ccccc3C(=O)O)o2)C1=O`, for which the inhibition (at 20 µM) is 54% (active).
Still for that read-out and setting: under `CN(C)CCCNS(=O)(=O)c1ccc(N2CCC(c3ccc(Cl)cc3)=N2)cc1` stands -4.9% (inactive); under `Cc1ccsc1/C=C/C1=Cc2c(sc(NC(=O)CSc3n[nH]c(N)n3)c2C#N)C(C)(C)C1`, 2.6% (inactive).
With `N#Cc1c(-c2ccccc2Cl)noc1/C=C/Nc1ccc(C(=O)O)cc1`, the inhibition is 53.5% (inactive) (at 20 µM) and 3.7% under setting [1].
For the compound `COc1ccc(OC)c(C(=O)c2c(C)oc3cc([N+](=O)[O-])c(O)c([N+](=O)[O-])c23)c1`, for the setting “at 20 µM”, the inhibition was -0.7% (inactive).
Same read-out and setting: under `N#Cc1ccc2ccn(CC(=O)NCc3ccccc3)c2c1` stands -1.6% (inactive); under `O=C(O)c1cc(-c2ccco2)nc2cc3ccccc3cc12`, 35.7% (inactive); under `Cc1ccc(N=C2NC(=O)S/C2=C\c2ccco2)cc1`, 47.8% (inactive).
Same read-out and setting: the value for `CS(=O)(=O)Oc1ccc2c(c1)O/C(=C\C=C\c1ccccc1)C2=O` was 3.8% (inactive).
The same measure, in the same setting: under `N#C/C=C(/N)N1CCN(c2ccc(Cl)c(Cl)c2)CC1` stands -2.3% (inactive); under `Cc1ccc(NC(=O)COC(=O)c2ccccc2-c2nc3ccccc3s2)c(C)c1`, 1.4% (inactive).
Regarding `CCN(CC)S(=O)(=O)c1cc(NS(=O)(=O)c2cccc(C(=O)O)c2)ccc1C`, for the setting “at 20 µM”, the inhibition is 1.4% (inactive).
The same measure, in the same setting: the value for `O=C1NC(=O)/C(=C\c2ccccc2OCc2ccccc2)S1` was 47.5% (inactive); that for `COCCNC(=O)/C(C#N)=C/c1ccc(N2CCOCC2)o1` was 15.1% (inactive).
Same read-out and setting: under `c1ccc(-c2nc3ccccc3c3nncn23)cc1` stands -1.8% (inactive); under `O=C(O)c1cc(C(=O)O)cc(-c2ccc(/C=c3/sc4nc5ccccc5n4c3=O)o2)c1`, 63.3% (active); under `O=C(Nc1nc(-c2ccco2)c(-c2ccco2)s1)C1CCC1`, 63.8% (active).
On the same count and under the same terms, the value for `CCOC(Cn1c(SCc2cc(C(C)=O)ccc2OC)nc2ccccc2c1=O)OCC` was 3.3% (inactive); that for `Cc1nc2c(C(=O)NCCc3ccccc3)c[nH]n2c(=O)c1Cl` was 5.3% (inactive).
For the compound `O=C(/C=C/c1ccco1)Nc1ccccn1`, the inhibition (at 20 µM) is 33.3% (inactive).
The same measure, in the same setting: the value for `CCOC(=O)C(=Cc1ccc(-c2ccsc2C(=O)OC)o1)C(=O)OCC` was 2.2% (inactive); that for `CC1=CC(=O)c2ccccc2C1=O` was -2.1% (inactive); that for `CC(=O)Oc1ccc(/C=N/NC2=NS(=O)(=O)c3ccccc32)cc1` was 0.3% (inactive).
`COc1cc(NC(=O)C(C)Oc2ccccc2)ccc1NC(=O)COc1ccccc1` (centres undefined): the inhibition (at 20 µM) was 1.7% (inactive).
In the case of `Cc1ccc(/C=C2\SC(=S)N(/N=C/c3cc([N+](=O)[O-])ccc3O)C2=O)o1`, the inhibition (at 20 µM) was 82.2% (active).
The same measure, in the same setting: under `N#Cc1cc(C(=O)c2cc(F)ccc2O)cn(-c2nccs2)c1=O` stands 151% (inactive); under `N#CC1=C(N)SC(N)=C(C#N)C1c1ccc(C(F)(F)F)cc1`, 18.6% (inactive).
Same read-out and setting: under `CO/N=C(\c1nonc1N)N1CCN(c2ccc(Cl)cc2[N+](=O)[O-])CC1` stands -0.3% (inactive); under `C(=C\c1ccccc1)/CNn1cnnc1`, -2.1% (inactive).
For the compound `Oc1c(C=Nc2cccc3cccnc23)sc2ccccc12`, the inhibition reads like this: (at 20 µM) 85.8% (active); under setting [1], 50.9%.
For the compound `O=C(Nc1ccccc1)c1ccc(NCCc2ccccc2)c([N+](=O)[O-])c1`, the inhibition (at 20 µM) is 147% (inactive).
Regarding `O=C(Nc1nc(-c2ccccc2)cs1)c1ccccc1NS(=O)(=O)c1ccc(F)cc1`, the inhibition (at 20 µM) is 71.5% (active).
On to `CC(C)=C1C(=O)NN(c2cccc(Cl)c2)C1=O`, for which the inhibition is 60% (inactive) (at 20 µM) and 0.7% under setting [1].
In the case of `O=C(O)c1ccc(/C=N/NC(=O)c2cc(-c3ccc4c5c(cccc35)CC4)n[nH]2)cc1`, the inhibition reads like this: (at 20 µM) 61.2% (inactive); under setting [1], 7%.
Regarding `Cc1ccc(/C(N)=N/OC(=O)c2cccc(Cn3cc(C(F)(F)F)ccc3=O)c2)cc1`, the inhibition (at 20 µM) is -0.3% (inactive).
Still for that read-out and setting: the value for `COC(=O)c1cc(S(=O)(=O)NCCc2ccc(Cl)cc2)c[nH]1` was 1.3% (inactive); that for `C=CCNC(=O)N[C@@H](Cc1ccccc1)C(=O)OC` was -0.9% (inactive).
The same measure, in the same setting: under `CCCCCCCCCCCCCCCC[n+]1ccc(C(N)=O)cc1` stands -14.2% (inactive); under `CC(C)C1Nc2ccc(C(=O)O)cc2C2C=CCC21` (centres undefined), 50.1% (active); under `O=C1N/C(=C/c2cccs2)C(=O)N1Cc1ccccc1F`, -0.7% (inactive).
Still for that read-out and setting: under `Nc1ccc2nc(SCc3ccc([N+](=O)[O-])cc3)sc2c1` stands 1.8% (inactive); under `O=C(O)COc1ccccc1C(Nc1cccnc1)c1cc(Cl)c2cccnc2c1O` (centres undefined), 77.6% (active).
For the compound `COc1cc(/C=C2/C(=N)N3N=C(C)SC3=NC2=O)ccc1OS(=O)(=O)c1ccc(C)cc1`, the inhibition (at 20 µM) is 13.4% (inactive).
On the same count and under the same terms, the value for `Nn1cnnc1SCC(=O)Nc1ccc2c(c1)OCO2` was 0.5% (inactive); that for `CCOC(=O)/C(C#N)=C\c1ccc(N2CCN(C/C=C/c3ccccc3)CC2)cc1` was 117% (active); that for `O=[N+]([O-])c1cc(/C=N\Nc2nc(-c3ccccc3)cs2)ccc1O` was 33.1% (inactive).
The same measure, in the same setting: under `COc1cc(/C=C2/C(=O)NN(c3ccc(F)cc3)C2=O)cc(Cl)c1O` stands 39.2% (inactive); under `CN(C)S(=O)(=O)c1cccc(C(=O)OCC(=O)NCc2ccc3c(c2)OCO3)c1`, 0.4% (inactive); under `COC(=O)c1ccccc1NC(=O)c1ccc2c(c1)OCCCO2`, -0.4% (inactive).
With `CCn1c(SCC(=O)Nc2cc(C)on2)nnc1-c1ccc(S(=O)(=O)N2CCN(C)CC2)cc1`, the inhibition (at 20 µM) was -2.9% (inactive).
Same read-out and setting: the value for `COc1cc(C(=O)NS(=O)(=O)c2ccccc2C)ccc1Cc1cn(C)c2ccc(NC(=O)OC3CCCC3)cc12` was 55.9% (active).
With `O=C(Nc1cccc2ncccc12)c1ccc(F)cc1`, under “at 20 µM”, the inhibition was 2.1% (inactive).

One may read the inhibition as the change of the read-out against control, counted positive when it falls.
